Where “and” joins values, the source holds several entries; their conditions need not be identical. Equal values may be shown once. Results filed as inconclusive are left out. Where a call stands in place of a potency, no number is given. Some compounds were tested as several samples or in several runs, with calls that do not always agree. Calls of active or inactive are those of the source. Unless noted, calls follow the shape of the dose curve; as a rule, active = well fitted curve in the direction sought with a large enough effect in the repeat runs; inconclusive = weak or mixed curves; inactive = no such curve, though single readings can be large; an effect the other way counts as inactive or inconclusive.
Key:
[1] = qHTS assay to identify aromatase inhibitors - cell viability counter screen (AID 743084);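 also: cells stimulated with testosterone during compound exposure; nearly all actives have a fitted effect of over 55% in size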; also: potency is read from the fitted curve at half-maximal effect
[2] = target: Aryl hydrocarbon receptor (Homo sapiens) (UniProt P35869); assay: qHTS assay to identify small molecule that activate the aryl hydrocarbon receptor (AhR) signaling pathway (AID 743085); also: nearly all actives have a fitted effect of over 15% in size; also: potency is read from the fitted curve at half-maximal effect;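 as to activation: HG2L7.5c1 human HepG2 liver cells with stably integrated DRE-driven firefly reporter; series mostly up to about 70 µM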
Sequence of Aryl hydrocarbon receptor (Homo sapiens) (P35869 whole entry, looked up): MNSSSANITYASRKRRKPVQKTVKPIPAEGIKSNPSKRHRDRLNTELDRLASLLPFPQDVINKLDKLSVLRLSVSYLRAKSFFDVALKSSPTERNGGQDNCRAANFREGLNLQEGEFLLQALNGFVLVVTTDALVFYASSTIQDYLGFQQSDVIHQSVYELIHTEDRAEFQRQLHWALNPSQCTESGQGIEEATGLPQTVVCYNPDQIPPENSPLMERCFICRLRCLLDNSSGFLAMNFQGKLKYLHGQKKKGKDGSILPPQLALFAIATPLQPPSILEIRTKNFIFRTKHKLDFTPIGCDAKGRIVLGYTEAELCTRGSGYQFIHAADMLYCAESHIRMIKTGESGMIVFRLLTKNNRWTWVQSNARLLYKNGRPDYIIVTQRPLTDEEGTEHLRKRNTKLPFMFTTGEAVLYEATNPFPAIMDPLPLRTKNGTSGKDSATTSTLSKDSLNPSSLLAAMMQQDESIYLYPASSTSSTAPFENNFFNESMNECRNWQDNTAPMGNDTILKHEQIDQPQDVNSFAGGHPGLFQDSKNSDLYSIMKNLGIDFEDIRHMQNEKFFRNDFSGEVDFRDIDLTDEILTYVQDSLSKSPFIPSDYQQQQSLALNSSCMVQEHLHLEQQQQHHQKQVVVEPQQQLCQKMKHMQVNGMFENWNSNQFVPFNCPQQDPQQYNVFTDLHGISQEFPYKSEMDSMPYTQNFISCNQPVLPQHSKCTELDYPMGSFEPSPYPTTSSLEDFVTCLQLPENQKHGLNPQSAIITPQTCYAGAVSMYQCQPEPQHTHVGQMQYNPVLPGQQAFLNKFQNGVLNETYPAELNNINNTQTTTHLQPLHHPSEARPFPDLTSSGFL
Summary of the method: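 24 h compound exposure, 37C, HepG2-derived HG2L7.5c1 cells with DRE-responsive luciferase. Readouts: fluorescence viability, then luminescence at room temperature after 30 min.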

[3] = qHTS assay to identify small molecule that activate the aryl hydrocarbon receptor (AhR) signaling pathway - cell viability counter screen (AID 743086); also: nearly all actives have a fitted effect of over 45% in size; also: potency is read from the fitted curve at half-maximal effect
Summary of the method: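 Cytotoxicity counter screen: CellTiter-Fluor signal (30 min, 37 C) in 4000 HepG2 cells/well carrying the DRE-luciferase reporter, following 24 h compound exposure at 37 C.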

[4] = target: Peroxisome proliferator-activated receptor gamma (Homo sapiens) (UniProt P37231); assay: qHTS assay to identify small molecule agonists of the peroxisome proliferator-activated receptor gamma (PPARg) signaling pathway (AID 743094; active = well fitted activation curve with a large enough effect in the signal ratio in the repeat runs, not every such curve was filed as active; the % refers to the signal ratio)
Sequence of Peroxisome proliferator-activated receptor gamma (Homo sapiens) (P37231 whole entry, looked up): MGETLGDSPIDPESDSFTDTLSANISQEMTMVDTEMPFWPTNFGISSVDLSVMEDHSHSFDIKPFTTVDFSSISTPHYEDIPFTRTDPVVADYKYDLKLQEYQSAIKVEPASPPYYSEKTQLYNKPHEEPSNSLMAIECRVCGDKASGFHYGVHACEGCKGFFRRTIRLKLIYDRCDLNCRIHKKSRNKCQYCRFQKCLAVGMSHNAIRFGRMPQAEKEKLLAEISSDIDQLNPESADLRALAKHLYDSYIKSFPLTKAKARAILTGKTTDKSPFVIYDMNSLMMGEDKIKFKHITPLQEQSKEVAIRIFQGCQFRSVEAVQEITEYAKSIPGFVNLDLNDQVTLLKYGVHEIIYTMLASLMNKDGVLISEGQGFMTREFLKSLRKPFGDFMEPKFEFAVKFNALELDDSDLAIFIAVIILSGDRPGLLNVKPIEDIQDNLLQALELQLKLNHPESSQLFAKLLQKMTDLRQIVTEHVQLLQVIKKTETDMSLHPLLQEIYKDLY
Summary of the method: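 Reporter activation was scored by fluorescence of cleaved LiveBLAzer B/G substrate (1 h, room temperature) in PPARg-bla HEK293H cells previously treated 17 h at 37C with DMSO-dissolved compounds.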

[5] = target: Peroxisome proliferator-activated receptor gamma (Homo sapiens) (UniProt P37231); assay: qHTS assay to identify small molecule antagonists of the peroxisome proliferator-activated receptor gamma (PPARg) signaling pathway (AID 743191; calls by dose curve; also: nearly all actives have a fitted effect of over 30% in size; also: potency is read from the fitted curve at half-maximal effect)
Summary of the method: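 Beta-lactamase reporter under UAS control in HEK293H PPARg-bla cells; compound treatment 17 h at 37C. Read-out: fluorescence intensity after 1 h room-temperature incubation with LiveBLAzer B/G FRET substrate.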

[6] = qHTS assay to identify small molecule antagonists of the peroxisome proliferator-activated receptor gamma (PPARg) signaling pathway - cell viability counter screen (AID 743194); also: nearly all actives have a fitted effect of over 55% in size
Summary of the method: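 Viability was measured as CellTiter-Glo luminescence in GeneBLAzer PPARg UAS-bla HEK293H cells. These cells had been exposed 17 h at 37 C to compounds together with rosiglitazone at 50 nM final, with the beta-lactamase readout taken in the same wells.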

[7] = qHTS assay for small molecule agonists of the antioxidant response element (ARE) signaling pathway (AID 743202; active = well fitted activation curve with a large enough effect in the signal ratio in the repeat runs, not every such curve was filed as active; the % refers to the signal ratio; also: potency is read from the fitted curve at half-maximal effect)
Summary of the method: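 Beta-lactamase reporter activity, read as fluorescence intensity, reflects ARE/Nrf2 pathway induction in HepG2 cells after 16 h compound exposure at 37 C; substrate loading was 2 h at room temperature.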

[8] = qHTS assay for small molecule agonists of the antioxidant response element (ARE) signaling pathway - cell viability counter screen (AID 743203; calls by dose curve; also: nearly all actives have a fitted effect of over 55% in size; also: potency is read from the fitted curve at half-maximal effect)
Summary of the method: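 Viability counter screen: stably transfected ARE-bla HepG2 line, 16 hrs compound exposure at 37C/5% CO2, ATP-based CellTiter-Glo luminescence measured in the reporter wells.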

[9] = qHTS assay for small molecule activators of the heat shock response signaling pathway - cell viability counter screen (AID 743209); also: nearly all actives have a fitted effect of over 50% in size; also: potency is read from the fitted curve at half-maximal effect
Summary of the method: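 Viability of HSE-bla HeLa cells is measured with CellTiter-Glo in the wells already used for the reporter read. Compound exposure lasts 5 h at 37 C, and luminescence is read after 30 min at room temperature.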

[10] = qHTS assay to identify small molecule agonists of the peroxisome proliferator-activated receptor delta (PPARd) signaling pathway - cell viability counter screen (AID 743211); also: nearly all actives have a fitted effect of over 55% in size; also: potency is read from the fitted curve at half-maximal effect
Summary of the method: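 Luminescent ATP viability assay (CellTiter-Glo, 30 min RT) in UAS-bla HEK293H cells carrying the PPAR delta reporter construct, 3000 cells/well, after a 17 h compound treatment at 37 C.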

[11] = target: Peroxisome proliferator-activated receptor delta (Homo sapiens) (UniProt Q03181); assay: qHTS assay to identify small molecule agonists of the peroxisome proliferator-activated receptor delta (PPARd) signaling pathway (AID 743212; calls by dose curve;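 also: HEK293H cells with PPARd UAS beta-lactamase reporter GeneBLAzer system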)
Sequence of Peroxisome proliferator-activated receptor delta (Homo sapiens) (Q03181 whole entry, looked up): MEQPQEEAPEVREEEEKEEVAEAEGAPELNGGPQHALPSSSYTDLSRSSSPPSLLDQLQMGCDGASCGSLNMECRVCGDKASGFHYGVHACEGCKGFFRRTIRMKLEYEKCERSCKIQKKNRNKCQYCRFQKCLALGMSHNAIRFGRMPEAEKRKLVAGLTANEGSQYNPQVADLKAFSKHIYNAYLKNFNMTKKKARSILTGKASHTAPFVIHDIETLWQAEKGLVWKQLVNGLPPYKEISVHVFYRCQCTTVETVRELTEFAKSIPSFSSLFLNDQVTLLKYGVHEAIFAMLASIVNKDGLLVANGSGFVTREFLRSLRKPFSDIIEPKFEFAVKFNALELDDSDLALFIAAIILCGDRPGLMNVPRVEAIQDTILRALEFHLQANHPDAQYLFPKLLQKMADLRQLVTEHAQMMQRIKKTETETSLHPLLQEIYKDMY
Summary of the method: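 Steps: seed PPARd-bla HEK293H cells; incubate 5 h, 37 C, 5% CO2; add compounds in DMSO; incubate, 37 C; add LiveBLAzer B/G FRET substrate; hold 2 h at room temperature; measure fluorescence.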

[12] = qHTS assay to identify small molecule antagonists of the peroxisome proliferator-activated receptor delta (PPARd) signaling pathway - cell viability counter screen (AID 743213); also: nearly all actives have a fitted effect of over 50% in size
Summary of the method: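 Same-well viability: cells pre-incubated 5 h, dosed with compound plus 300 nM L165041, kept 17 h at 37 C, FRET substrate 2 h RT, then CellTiter-Glo 30 min RT and luminescence.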

[13] = qHTS assay to identify small molecule agonists of the farnesoid-X-receptor (FXR) signaling pathway - cell viability counter screen (AID 743218); also: nearly all actives have a fitted effect of over 45% in size
Summary of the method: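 Viability of FXR-bla HEK 293T cells is measured by ATP-based CellTiter-Glo luminescence following 16 h compound treatment at 37 C and a prior 2 h room-temperature beta-lactamase substrate step.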

[14] = qHTS assay to identify small molecule antagonists of the farnesoid-X-receptor (FXR) signaling pathway - cell viability counter screen (AID 743221; active = well fitted cell-killing curve with a large enough effect in the repeat runs, not every such curve was filed as active; also: nearly all actives have a fitted effect of over 50% in size)
Summary of the method: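 In GeneBLAzer FXR-UAS-bla HEK 293T cells stimulated with 50 uM chenodeoxycholic acid (final), compounds acted for 16 h at 37 C. Viability was assessed afterwards by CellTiter-Glo luminescence.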

[15] = target: Vitamin D3 receptor (Homo sapiens) (UniProt P11473); assay: qHTS assay to identify small molecule agonists of the vitamin D receptor (VDR) signaling pathway (AID 743222; calls by dose curve)
Sequence of Vitamin D3 receptor (Homo sapiens) (P11473 whole entry, looked up): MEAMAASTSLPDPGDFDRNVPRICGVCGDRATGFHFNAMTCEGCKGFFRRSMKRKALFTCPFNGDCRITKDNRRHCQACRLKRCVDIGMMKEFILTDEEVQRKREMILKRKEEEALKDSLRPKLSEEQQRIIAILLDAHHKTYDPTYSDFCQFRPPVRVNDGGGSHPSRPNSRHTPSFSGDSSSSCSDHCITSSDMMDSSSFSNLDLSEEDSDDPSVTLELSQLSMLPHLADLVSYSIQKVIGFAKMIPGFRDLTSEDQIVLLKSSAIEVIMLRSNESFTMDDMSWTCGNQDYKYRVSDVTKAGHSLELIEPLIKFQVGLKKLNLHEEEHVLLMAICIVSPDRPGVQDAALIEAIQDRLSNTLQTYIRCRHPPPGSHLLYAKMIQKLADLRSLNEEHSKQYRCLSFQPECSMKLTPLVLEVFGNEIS
Summary of the method: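 Fluorescence from cleaved LiveBLAzer B/G FRET substrate served as readout. VDR-bla cells had been treated 16 h at 37C with test compounds in DMSO, following a 4 h settling period, and substrate was loaded for 2 h at RT.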

[16] = target: Vitamin D3 receptor (Homo sapiens) (UniProt P11473); assay: qHTS assay to identify small molecule antagonists of the vitamin D receptor (VDR) signaling pathway (AID 743223; active = well fitted inhibition curve with a large enough effect in the signal ratio in the repeat runs, not every such curve was filed as active; the % refers to the signal ratio)
Summary of the method: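 Agonist 1alpha,25-dihydroxyvitamin D3 (3 nM in well) was added with each compound to VDR-bla cells preincubated 4 h. Cells stood 16 h at 37C, then FRET substrate 2 h at room temperature; fluorescence intensity recorded.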

[17] = target: Bile acid receptor (Homo sapiens) (UniProt Q96RI1); assay: qHTS assay to identify small molecule agonists of the farnesoid-X-receptor (FXR) signaling pathway (AID 743220; active = well fitted activation curve with a large enough effect in the signal ratio in the repeat runs, not every such curve was filed as active; the % refers to the signal ratio)
Sequence of Bile acid receptor (Homo sapiens) (Q96RI1 whole entry, looked up): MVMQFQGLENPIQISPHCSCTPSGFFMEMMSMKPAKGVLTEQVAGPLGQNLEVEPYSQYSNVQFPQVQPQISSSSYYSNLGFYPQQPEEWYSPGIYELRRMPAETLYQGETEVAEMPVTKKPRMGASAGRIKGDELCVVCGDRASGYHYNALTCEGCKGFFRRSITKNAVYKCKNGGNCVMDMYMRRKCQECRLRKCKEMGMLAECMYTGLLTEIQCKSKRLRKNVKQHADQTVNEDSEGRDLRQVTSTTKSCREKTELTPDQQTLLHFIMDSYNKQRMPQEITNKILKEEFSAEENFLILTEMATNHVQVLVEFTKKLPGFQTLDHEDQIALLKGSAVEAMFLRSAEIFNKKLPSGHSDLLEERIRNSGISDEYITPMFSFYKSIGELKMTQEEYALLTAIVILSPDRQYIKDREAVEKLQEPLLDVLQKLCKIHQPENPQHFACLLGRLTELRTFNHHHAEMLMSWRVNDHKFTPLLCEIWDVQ
Summary of the method: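 FXR-UAS-bla HEK 293T cells carrying a UAS-driven beta-lactamase reporter were plated for 5 h at 37C/5% CO2, then exposed to DMSO-dissolved Tox21 10K compounds for 16 h at 37C. A LiveBLAzer B/G FRET substrate was loaded for 2 h at room temperature before fluorescence reading.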

[18] = target: Peroxisome proliferator-activated receptor delta (Homo sapiens) (UniProt Q03181); assay: qHTS assay to identify small molecule antagonists of the peroxisome proliferator-activated receptor delta (PPARd) signaling pathway (AID 743215; active = well fitted inhibition curve with a large enough effect in the signal ratio in the repeat runs, not every such curve was filed as active; the % refers to the signal ratio;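 also: cells stimulated with agonist L165041 at 300 nM final during compound exposure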; also: potency is read from the fitted curve at half-maximal effect)
Summary of the method: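 Plated HEK293H PPARd-bla cells rested 5 h at 37 C and 5% CO2. Compound, then agonist L165041 at 300 nM final, was added; 17 h at 37 C followed. Substrate loading, 2 h room temperature, fluorescence measured.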

[19] = qHTS assay for small molecule activators of the heat shock response signaling pathway (AID 743210; active = well fitted activation curve with a large enough effect in the signal ratio in the repeat runs, with a control signal flat, not every such curve was filed as active; the % refers to the signal ratio;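 also: HeLa cells with beta-lactamase reporter driven by heat shock elements; series mostly up to about 63 µM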)
Summary of the method: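 Fluorescence from a cleaved B/G FRET substrate (2.5 h, room temp) reports HSE-driven beta-lactamase in HeLa cells treated 5 h at 37 C with DMSO-dissolved compounds.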

[20] = target: Bile acid receptor (Homo sapiens) (UniProt Q96RI1); assay: qHTS assay to identify small molecule antagonists of the farnesoid-X-receptor (FXR) signaling pathway (AID 743217; active = well fitted inhibition curve with a large enough effect in the signal ratio in the repeat runs, not every such curve was filed as active; the % refers to the signal ratio)
Summary of the method: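 Screen of the Tox21 10K library in quantitative HTS format using FXR-UAS-bla HEK 293T reporter cells. Agonist chenodeoxycholic acid, 50 uM final, added with compounds; 16 h incubation at 37 °C; beta-lactamase FRET fluorescence measured.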

Row | SMILES | Potency [1] | Potency [2] | Potency [3] | Potency [4] | Potency [5] | Potency [6] | Potency [7] | Potency [8] | Potency [9] | Potency [10] | outcome [11] | Potency [12] | Potency [13] | Potency [14] | outcome [15] | outcome [16] | outcome [17] | Potency [18] | Potency [19] | Potency [20]
1 | Cc1cccc(C(=O)O)c1 | inactive | inactive | inactive | inactive | inactive | inactive | inactive | inactive | inactive | inactive | inactive | inactive | inactive | inactive | inactive | inactive | – | – | – | –
2 | CCCCC(CC)COCC1CO1 (stereo not drawn) | inactive | inactive | inactive | inactive | inactive | inactive | inactive | inactive | inactive | inactive | – | inactive | inactive | inactive | inactive | inactive | – | – | – | –
3 | COc1ccc(C(=O)CC(=O)c2ccc(C(C)(C)C)cc2)cc1 | inactive | inactive | inactive | inactive | inactive | – | – | inactive | inactive | inactive | inactive | inactive | inactive | inactive | inactive | inactive | inactive | – | – | –
4 | CCCCCCCCCCCO | inactive and 27.3 µM (active) | inactive | inactive | inactive | inactive | inactive | – | inactive and 61.1 µM (active) | inactive and 43.6 µM (active) | inactive and 43.6 µM (active) | – | inactive | inactive | inactive | inactive | inactive | inactive | inactive | – | –
5 | CCCCOCCOCCO | inactive | inactive | inactive | inactive | inactive | inactive | inactive | inactive | inactive | inactive | – | inactive | inactive | inactive | inactive | inactive | – | – | inactive | –
6 | CCCCOCCOCCOCCO | inactive | inactive | inactive | inactive | inactive | – | inactive | inactive | inactive | inactive | inactive | inactive | inactive | inactive | inactive | inactive | – | inactive | inactive | –
7 | c1ccncc1 | inactive | inactive | inactive | inactive | – | inactive | inactive | inactive | inactive | inactive | – | inactive | inactive | inactive | inactive | – | – | – | – | –
8 | CCCCNS(=O)(=O)c1ccccc1 | inactive | inactive | inactive | inactive | inactive | inactive | inactive | inactive | inactive | inactive | – | inactive | inactive | inactive | inactive | inactive | inactive | – | – | inactive
9 | COc1cccc2c1C(=O)c1c(O)c3c(c(O)c1C2=O)C[C@@](O)(C(=O)CO)C[C@@H]3O[C@H]1C[C@H](N)[C@H](O)[C@H](C)O1 | inactive and 13.3 µM (active) and 12.2 µM (active) | inactive | inactive and 3.85 µM (active) | inactive | 2.37 µM (active) | inactive | 266 nM (active) | 13.7 µM (active) and 5.31 µM (active) | – | inactive | – | inactive | inactive | inactive | – | – | – | 1.55 µM (active) and 2.98 µM (active) | – | –
10 | NC=O | inactive | inactive | inactive | inactive | inactive | inactive | – | inactive | inactive | inactive | inactive | inactive | inactive | inactive | inactive | inactive | inactive | inactive | – | inactive
11 | CCC(C)CO (stereo not drawn) | inactive | inactive | inactive | inactive | inactive | – | inactive | inactive | inactive | inactive | inactive | inactive | inactive | inactive | inactive | inactive | inactive | inactive | inactive | inactive
12 | CCC(C)(O)CCCC(C)C (stereo not drawn) | inactive | inactive | inactive | inactive | inactive | inactive | inactive | inactive | inactive | inactive | inactive | inactive | inactive | inactive | – | – | inactive | inactive | inactive | inactive
13 | CCOC(=O)C(C#N)=C(c1ccccc1)c1ccccc1 | inactive | inactive | inactive | inactive | 49 µM (active) and inactive | inactive | – | inactive | inactive | inactive | inactive | inactive | inactive | inactive | – | – | inactive | – | inactive | inactive
14 | C=CC(C)(CCC=C(C)C)OC(C)=O (stereo not drawn) | inactive | inactive | inactive | inactive | inactive | inactive | inactive | inactive | inactive | inactive | inactive | inactive | inactive | inactive | inactive | inactive | inactive | – | inactive | inactive
15 | OC(CCl)CCl | inactive | inactive | inactive | inactive | inactive | inactive | inactive | inactive | inactive | inactive | inactive | inactive | inactive | inactive | inactive | inactive | – | – | inactive | –
16 | CC(C)Oc1ccc2c(=O)c(-c3ccccc3)coc2c1 | inactive | 2.11 µM (active) and 4.73 µM (active) | inactive | inactive | inactive | inactive | – | inactive | inactive | inactive | inactive | inactive | inactive | inactive | inactive | inactive | inactive | – | inactive | inactive

From PubChem BioAssay (Tox21)
